# Only a selection was taken, and hits are over-represented in it overall.
# Mtb RmlCD inh = M. tuberculosis RmlC/RmlD coupled enzyme inhibitors, primary screen, biochemical, compound mixtures, 384-well, from 1536-well plates | RmlC+RmlD coupled enzyme assay, percent inhibition; primary screen in compound mixtures | inhibition, % at 3.6 µM | 160,000 tested, 0.03% active | AID 1533, 2009; in the data active = inhibition mostly above about 34%, no sharp cut-off
# Target sequence (P9WH09 whole entry, looked up): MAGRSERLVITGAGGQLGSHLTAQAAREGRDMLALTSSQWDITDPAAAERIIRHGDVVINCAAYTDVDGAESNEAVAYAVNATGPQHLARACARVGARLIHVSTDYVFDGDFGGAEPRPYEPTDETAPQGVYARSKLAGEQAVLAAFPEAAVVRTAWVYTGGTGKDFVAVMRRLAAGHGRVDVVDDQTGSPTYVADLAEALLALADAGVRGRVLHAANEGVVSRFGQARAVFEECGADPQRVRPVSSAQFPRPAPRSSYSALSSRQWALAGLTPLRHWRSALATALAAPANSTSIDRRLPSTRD
# Target sequence (P9WH11 whole entry, looked up): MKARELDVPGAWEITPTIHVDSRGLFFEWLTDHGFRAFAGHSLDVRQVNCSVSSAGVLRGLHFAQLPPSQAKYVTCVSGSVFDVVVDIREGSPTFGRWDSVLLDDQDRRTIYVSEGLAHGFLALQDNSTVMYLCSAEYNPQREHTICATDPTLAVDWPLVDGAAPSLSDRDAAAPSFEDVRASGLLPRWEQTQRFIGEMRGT
# YopH inh = YopH tyrosine phosphatase inhibitors, primary screen, biochemical, fluorescence Ex485/Em525; inhibition, % (no concentration beside the values); 140,000 tested, 0.16% active; AID 898, 2007; in the data active = inhibition above about 50%
# * = called active by the depositor; x = no result given.
SMILES,Mtb RmlCD inh,YopH inh
O=C(N/N=C/c1ccc(F)c(F)c1)c1cc2c(s1)-c1ccccc1CC2,16,-31
O=C(O)CCN1Cc2ccccc2C1=O,4,-1
CCOC(=O)c1[nH]c2ccc(F)cc2c1NC(=O)CN1CCc2cc(OC)c(OC)cc2C1,3,-4
N#Cc1cn(Cc2ccccc2)c2ccccc12,3,0
COc1ccc2c(c1)c(=O)cc(C)n2CC(=O)NCc1ccco1,x,93*
Cc1ccc(NC(=O)c2ccnc(C(C)(C)C)c2)cc1,x,68*
CCOCCCn1c(C)nc2c(c1=O)c1nc3ccccc3nc1n2CCC1=CCCCC1,1,-11
CCN(CC)c1ccc(C=Nc2cc(C)cc(C)c2)c(O)c1,-12,-28
O=C(COC(=O)c1cc(-c2ccco2)nc2ccccc12)NCc1ccccc1,x,-26
Cc1cc(NC(=O)c2ccc(S(=O)(=O)N3CCCC3)cc2)nc2c1c(=O)oc1ccccc12,x,-18
CCOc1ccc(-c2ccc(SCC(=O)Nc3nnc(C)s3)nn2)cc1,7,x
CCOC(=O)CNc1c(-c2ccc(Cl)cc2)nc2cnccn12,x,-12
N#Cc1c(N2CCCC2)nc(N)c2c(N)nc(N3CCCC3)cc12,x,101*
CCOC(=O)N1CCC(NC(=O)C2=CCN(S(=O)(=O)c3ccccc3)CC2)CC1,-2,x
CCCN1CCCc2cc(CN)ccc21,9,84*
O=[N+]([O-])c1cc(C(F)(F)F)cc([N+](=O)[O-])c1N1CCCNCC1,-11,x
CCN(CC)c1ccc(/C=N/Nc2cccc(C)c2)c(O)c1,-10,58*
COc1ccc(-c2nc(C#N)c(N3CCC(C(N)=O)CC3)o2)cc1,3,90*
O=C(COC(=O)/C=C/c1ccc([N+](=O)[O-])cc1)NCc1ccccc1,-10,-17
O=C(O)C1OC(Oc2cc3oc(-c4ccccc4)cc(=O)c3c(O)c2O)C(O)C(O)C1O (configuration not stated),x,53*
CN1C(=O)C(Cc2c[nH]c3ccccc23)C(=O)N(C)C1=O,x,-26
Cc1nnc(Nc2ccccn2)c2ccccc12,-8,-24
CCN(CC)C(=O)Cn1cc(C(=O)C(=O)N2CCc3ccccc32)c2ccccc21,-15,x
CCOc1ccc(-c2nnc3ccc(SCC(=O)Nc4nc5ccccc5s4)nn23)cc1,4,65*
O=C(N/C(=C/c1ccccc1)C(=O)N1CCCCCC1)c1ccccc1,6,x
SMILES,Mtb RmlCD inh,YopH inh
Cc1nc(NC(=O)CSc2nncs2)c(Cl)cc1Cl,-3,x
CCN(CC)c1ccc(C=Nc2ccccc2)c(O)c1,x,52*
C#CCn1cc(C=C2C(=O)c3ccccc3C2=O)c2ccccc21,25,51*
Cc1nn(CCC#N)c(NC(=O)c2ccc(Cl)cc2)c1P(=O)(Nc1ccc([N+](=O)[O-])cc1)N1CCOCC1 (configuration not stated),-3,14
COc1cc2c(C#N)c(N3CCCC3)nc(N)c2c(N)n1,4,x
CCN(CC)c1ccc(NC(=O)c2cc(OC)cc(OC)c2)c(C)c1,8,-112
O=c1[nH]c(/C=C/c2ccc(Br)cc2)nc2c1cnn2-c1ccccc1,-7,x
CCCCCCCC1=CC2=CC(=O)C(C)(OC(C)=O)C(=O)C2=CN1CCc1ccccc1 (configuration not stated),x,50*
Oc1ccc2ccccc2c1C=NC12CN3CCN(CN(C3)C1)C2,7,82*
COC(CNC(=O)C1CCCCC1C(=O)O)OC (configuration not stated),-6,-40
COc1ccccc1NC(=O)N1CCC(C(=O)c2ccc(F)cc2)CC1,-7,56*
COCC(=O)NNC(=S)Nc1cccc(C)c1C,-12,x
CCSCCC(NC1=CC(=O)CC(C)(C)C1)C(=O)O (configuration not stated),-3,-18
COc1ccccc1CN1C(=O)c2ccncc2C1=O,-7,-4
CCN(CC)c1ccc(/C=N/NC(=O)OC)c(O)c1,x,2
Cc1cc(=O)cc(C)n1-c1ccc(F)cc1F,10,x
Cc1c(-c2ccccc2)nc2ccccc2c1C(=O)OCC(=O)Nc1ncc(C(F)(F)F)cc1Cl,-7,-18
COc1ccc(C(=O)c2no[n+]([O-])c2C(=O)c2ccc(OC)cc2)cc1,13,-8
CCc1cc[n+](C2=C([O-])c3ccccc3C(=O)/C2=N\S(=O)(=O)c2cccs2)cc1,4,69*
CCN(CC)c1ccc(N=Cc2ccc(N(CC)CC)cc2O)cc1,x,-17
Nc1cccc2nsnc12,18,x

# Bioassay records: PubChem, several laboratories
